SMARCA2 activ: activators of SMARCA2 function. 1% of 370,000 active. activation, % at 9.1 µM. MG213 cells, MMTV-luciferase reporter, dexamethasone, overnight; in the data active means activation above about 7.8%
esBAF inh: SWI/SNF esBAF complex inhibition; mouse ES cells, Bmi1-luciferase knock-in reporter, 24 h; 100% = twice the neutral-well signal; reporter increase, % at 12.5 µM; 2% of 350,000 active; AID 602393; in the data active means activation above about 40%; inconclusive means no clear call, values can overlap the other calls;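 further: a rise in the Bmi1 reporter signal indicates esBAF inhibition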
Wnt act: Wnt/beta-catenin pathway activation | Wnt/beta-catenin reporter cell assay, activator, plate reader | activation, % at 9.35 µM | 1.2% of 300,000 active | AID 743398; in the data active means activation above about 30%, passing the limit was not always enough; inconclusive means no clear call, values can overlap the other calls
HSF1 activator: increases HSF-1 driven luciferase reporter signal | 1.7% of 300,000 active | AID 504408 | NIH3T3-HGL HSF-1 luciferase reporter, MG132, 8 h; 100% = twice DMSO control signal | activation, % at 9 µM;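 active means mean replicate activation of at least 50% with a set share of replicates each reaching 50%; inconclusive means only one of those two conditions met; inactive means mean below 50% and too few replicates reaching it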
HSF1 inh: HSF1 inhibition; NIH3T3-HGL HSE-luciferase, MG132-induced, luminescence 8 h; hits give low values; activity change, negative = inhibition, % at 7.5 µM (by protocol); 0.77% of 300,000 active; AID 2098;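 active means more than half of replicate wells show activity change below -50%, luminescence cut by over half; inconclusive means some wells, but at most half, below -50%; inactive means no replicate well below -50%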;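 further: luciferase reports HSF-1 transcriptional activity via heat shock element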
MITF TRPM1 HTS: MITF TRPM1 promoter activation in melanoma cells | SK-MEL-5 TRPM1-promoter luciferase, 24 h; % of positive control, neutral wells = 0 | activation, % at 12.5 µM | 0.75% of 300,000 active;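 active means mean activation of at least 80% with every replicate also reaching 80%; inconclusive means mean reaches 80% but some replicate falls short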
Each line names hits and unclear results; the compound was inactive in the other large screens. This is a sample that favours compounds with a hit; in the whole collection about 4.3% have one here.

C[C@H]1CCCCO[C@@H](CN(C)C(=O)c2ccccc2)[C@@H](C)CN([C@@H](C)CO)C(=O)c2cc(NS(=O)(=O)c3ccc(Cl)cc3)ccc2O1	none (no result: SMARCA2 activ, Wnt act, HSF1 activator, HSF1 inh, MITF TRPM1 HTS)
Cc1ccc(CSc2nc3ccncc3n2CC(=O)Nc2cc(C)cc(C)c2)cc1	esBAF inh 48
COc1ccccc1/C=C1/SC(=S)N(C(C)C(=O)NC2C=CS(=O)(=O)C2)C1=O (stereo not given)	HSF1 activator 64
C=CCNc1ncnc2c1cnn2-c1cccc(C)c1	none
C[C@H]1CN([C@@H](C)CO)C(=O)c2cc(NC(=O)Cn3cnnn3)ccc2O[C@H]1CN(C)CC1CCCCC1	none (no result: SMARCA2 activ, Wnt act, HSF1 activator, HSF1 inh, MITF TRPM1 HTS)
COc1ccc(NC(=O)N(C)C[C@@H]2Oc3ccc(NC(=O)c4ccncc4)cc3C(=O)N([C@H](C)CO)C[C@H]2C)cc1	none (no result: SMARCA2 activ, Wnt act, HSF1 activator, HSF1 inh, MITF TRPM1 HTS)
CNC[C@@H]1OCCCC[C@H](C)Oc2ccc(NC(=O)Nc3cccc4ccccc34)cc2C(=O)N([C@H](C)CO)C[C@@H]1C	none (no result: SMARCA2 activ, Wnt act, HSF1 activator, HSF1 inh, MITF TRPM1 HTS)
Oc1ccc(Cl)cc1CNCC1CCCO1 (stereo not given)	none (no result: MITF TRPM1 HTS)
CCn1c2ccc(C)cc2c2nnc(SCCN3CCOCC3)nc21	none (no result: esBAF inh)
COc1ccc2[nH]c(=O)c(CNc3ccccc3C)cc2c1	Wnt act 38.9 (no result: esBAF inh)
S=C(NCC1CCCO1)Nc1ccc(Cl)cc1Cl (stereo not given)	esBAF inh 49, Wnt act inconclusive
O=C(CN1CCOCC1)NCC[C@H]1CC[C@H](NC(=O)Nc2ccc(C(F)(F)F)cc2)[C@H](CO)O1	none (no result: SMARCA2 activ, Wnt act, HSF1 activator, HSF1 inh, MITF TRPM1 HTS)
CCOC(=O)c1cnc(SCC(=O)c2ccc(Cl)cc2)nc1N	none (no result: MITF TRPM1 HTS)
CCOC(=O)c1c(C)[nH]c(C(=O)COC(=O)C2CC2)c1C	esBAF inh inconclusive, MITF TRPM1 HTS 86 (no result: HSF1 activator, HSF1 inh)
O=C(NCC1CC1)[C@@H]1N[C@@H]2c3ccc(-c4ccccc4F)c(=O)n3C[C@@H]2[C@H]1CO	none (no result: SMARCA2 activ, Wnt act, HSF1 activator, HSF1 inh, MITF TRPM1 HTS)
COc1ccc(OCCOC(=O)Nc2ccccc2)cc1	none (no result: Wnt act)
Cc1ccc(S(=O)(=O)Nc2ccc3c(c2)C(=O)N([C@@H](C)CO)C[C@H](C)[C@H](CN(C)Cc2ccc(C(=O)O)cc2)OCCCC[C@@H](C)O3)cc1	none (no result: SMARCA2 activ, Wnt act, HSF1 activator, HSF1 inh, MITF TRPM1 HTS)
Cn1cccc1C(=O)OCC(=O)N1CCc2ccccc21	Wnt act 53.0, MITF TRPM1 HTS 100.4 (no result: HSF1 activator, HSF1 inh)
C[C@H](CO)N1C[C@H](C)[C@@H](CN(C)C(=O)Nc2ccc3c(c2)OCO3)OCc2ccccc2-c2ccccc2C1=O	none (no result: SMARCA2 activ, Wnt act, HSF1 activator, HSF1 inh, MITF TRPM1 HTS)
CC(C)(C)c1cc(NC(=O)c2ccc(OC3CCCC3)cc2)no1	none (no result: esBAF inh)
O=C(O)c1ccc2nc(-c3ccccc3)sc2c1	HSF1 inh -58
CCOC(=O)/C=C1/N(C)c2ccccc2C1(C)C	Wnt act 41
N#C/C(=C\c1ccc(Sc2nc3ccccc3[nH]2)o1)c1ccccc1	HSF1 activator 71 (no result: Wnt act)
N#CCOc1ccccc1/C=C/c1nc2ccccc2c(=O)[nH]1	none
N#C/C(=C/c1ccc(Br)o1)C(N)=S	none (no result: SMARCA2 activ, esBAF inh, Wnt act, MITF TRPM1 HTS)
CNCc1c(OCc2ccccc2F)ccc2ccccc12	HSF1 inh -71.2
Cc1ccc(C(=O)NC(=S)NCC2CCCO2)cc1 (stereo not given)	esBAF inh inconclusive, HSF1 activator 89, MITF TRPM1 HTS inconclusive (no result: Wnt act)
C[C@H]1CCCCO[C@H](CN(C)C)[C@@H](C)CN([C@@H](C)CO)C(=O)c2cc(NC(=O)Nc3ccc(F)cc3)ccc2O1	none (no result: SMARCA2 activ, Wnt act, HSF1 activator, HSF1 inh, MITF TRPM1 HTS)
CCOc1ccc(-n2c(COc3ccc(C)cc3)nnc2SCC(N)=O)cc1	Wnt act 71 (no result: MITF TRPM1 HTS)
COc1ccc(NC(=O)Nc2ccc3c(c2)CC(=O)N([C@H](C)CO)C[C@@H](C)[C@H](CN(C)S(=O)(=O)c2ccc(Cl)cc2)O3)cc1	none (no result: SMARCA2 activ, Wnt act, HSF1 activator, HSF1 inh, MITF TRPM1 HTS)
C[C@@H]1CN([C@H](C)CO)C(=O)c2cc(-c3ccc(F)cc3)cnc2O[C@H]1CN(C)S(C)(=O)=O	none (no result: SMARCA2 activ, Wnt act, HSF1 activator, HSF1 inh, MITF TRPM1 HTS)
CCOC(=O)c1c(C)[nH]c2cc(Br)c(O)cc12	esBAF inh 54, Wnt act 48 (no result: MITF TRPM1 HTS)
Oc1ccc(-c2nnc(SCc3ccccc3)o2)cc1	esBAF inh 49.3, HSF1 activator inconclusive, MITF TRPM1 HTS 113.5
Cc1ccc(-c2ccc3c(c2)O[C@H](CN(C)C(=O)Nc2ccc(F)cc2)[C@H](C)CN([C@@H](C)CO)S3(=O)=O)cc1	none (no result: SMARCA2 activ, Wnt act, HSF1 activator, HSF1 inh, MITF TRPM1 HTS)
CC(C)(C)C(=O)Nc1sc(-c2ccccc2)cc1C(=O)O	none (no result: esBAF inh)
